Methyltransferases: Primary Screen for Target Class Profiling of Small Molecule Inhibitors of Methyltransferases; purified enzyme, MTase-Glo SAH luminescence; stronger effect = lower value; calls only at 40 µM; hit rate 3.9% among 25,000; AID 1745853, 2022; call rule not given here
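Each enzyme was assayed with SAM and its substrate. SAH formation detected by MTase-Glo luminescence; single-point 40 uM screen[…].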
Of the large screens only hits and unclear results are named; the others gave an inactive call; ! = not confirmed by another sample. Only a selection was taken, and hits are over-represented in it overall.

COC[C@H]1C[C@@H](NC(=O)Nc2cccnc2)[C@H](O)[C@@H]1O	none
O=C(Nc1ccccc1-c1cn2c(CN3CCNCC3)csc2n1)c1cnc2ccccc2n1	Methyltransferases active!
COC(=O)c1cc2n(n1)CC(C)(C(=O)NC1CCCCCC1)N(Cc1cccc(OC)c1)C2=O (configuration not stated)	none
COc1ccc(NC(=O)Cn2nc3n(CCc4ccccc4)c(=O)c4ccccc4n3c2=O)cc1	none
CCOC(=O)c1cc2n(n1)CC(C)(C(=O)NCc1ccc(F)cc1)N(CCc1ccc(Cl)cc1)C2=O (configuration not stated)	none
CCOCCCNc1nc2c(-c3cccc(F)c3)nnn2c2ccc(Cl)cc12	none
CC(=O)c1ccc(Nc2nc3c(S(=O)(=O)c4ccc(Br)cc4)nnn3c3ccccc23)cc1	none
CN(C)CCOC(c1ccccc1)c1ccccc1	none
COc1cccc(N2CCN(c3ccc4nnc(CCC(=O)N5CCN(c6ccc(F)cc6)CC5)n4n3)CC2)c1	none
NC(=Nc1ccc(CCNCc2cccc(Cl)c2)cc1)c1cccs1	Methyltransferases active
CCN1C(=O)c2cc3ccccc3n2CC1(C)C(=O)NCC(=O)NCCCOC (configuration not stated)	none
O=C(c1ccccc1)c1ccc2nc(NC(=O)c3csc(C4CCN(c5ncnc6ccsc56)CC4)n3)[nH]c2c1	Methyltransferases active
CC1CCC(NC(=O)C2(C)Cn3c(cc4sccc43)C(=O)N2CCN2CCCCCC2)CC1 (configuration not stated)	none
CC(=O)Nc1c2n(c3ccccc13)CC(C)(C(=O)NCCC(C)C)N(Cc1ccccc1F)C2=O (configuration not stated)	none
COc1cccc(N2CCN(C(=O)c3ccc4c(=O)nc5c(-c6cccc(F)c6)n[nH]n5c4c3)CC2)c1	none
COc1ccc(CCN2C(=O)c3ccccc3CC2(C)C(=O)NC2CCC(C)CC2)cc1OC (configuration not stated)	none
CC(=O)O[C@@H]1[C@@H](CO)O[C@@](CO)(O[C@H]2O[C@H](COC(=O)/C=C/c3ccccc3)[C@@H](O)[C@H](O)[C@H]2O)[C@H]1O	none
CN1c2cc(C(=O)NC3CCCCCC3)ccc2C(=O)N2CCCC21 (configuration not stated)	none
O=C(CCn1ccc2cc(S(=O)(=O)N3CCCCC3)ccc21)NCCc1c[nH]c2ccccc12	none
CC1=C2C3OC(=O)C(C)C3(O)CCC2(C)CCC1 (configuration not stated)	none
CNC(=O)N1CCC(C2CCN(C(=O)NCc3cccc(OC)c3)C2)CC1 (configuration not stated)	none
COC(=O)c1ncn2c1C(=O)N(Cc1ccc(OC(C)C)cc1)C(C)(C(=O)NC1CCCC1)C2 (configuration not stated)	none
CC1(C(=O)NC2CCCCCCC2)Cn2c(ccc2-c2ccco2)C(=O)N1Cc1cccc(Cl)c1 (configuration not stated)	none
O=C(Cn1ccc2cc(S(=O)(=O)N3CCCCC3)ccc21)NCCc1ccco1	none
CN(C(=O)Cn1c(=O)oc2cc(S(=O)(=O)N3CCCC3)ccc21)c1ccc(Br)cc1	none
CC(C)Cn1c(=O)c2ccc(C(=O)NC(C)C)cc2n2c(SCc3cccc(F)c3)nnc12	none
Cc1ccc(NC2=CC(=O)c3sc(C)nc3C2=O)cc1	Methyltransferases active
Oc1ccc(Nc2nc(-c3ccc(Cl)cc3)cs2)cc1	none
CCCC1c2ccc(C)n2CCN1C(=O)Nc1cc(Cl)ccc1C(=O)OC (configuration not stated)	none
CCOC(=O)CCN(C(=O)c1ccc2c(c1)nc(CNc1ccc(C(=N)N)cc1)n2C)c1ccccn1	Methyltransferases active
CC1CCC(NC(=O)C2(C)Cn3c(ccc3-c3ccco3)C(=O)N2Cc2ccc(F)cc2)CC1 (configuration not stated)	none
CC1(C(=O)NC2CCCC2)Cn2c(cc3ccccc32)C(=O)N1CCc1ccccc1 (configuration not stated)	none
Cc1cccc(Cn2nc3n(Cc4ccc(F)cc4)c(=O)c4ccccc4n3c2=O)c1	none
COC(=O)c1cc2n(n1)CC(C)(C(=O)NC1CCCCC1)N(c1ccc(OC)cc1)C2=O (configuration not stated)	none
COCCCNC(=O)c1ccc(Cn2c(=O)c3ccccc3n(Cc3ccc(C(C)C)cc3)c2=O)cc1	none
C=C1C(=O)OC2C1CCC(=C)C1CC(OC(C)=O)C(=C)C12 (configuration not stated)	Methyltransferases active
C=C[C@H]1[C@H](O[C@@H]2O[C@H](CO)[C@@H](O)[C@H](OC(=O)/C=C/c3ccc(O)c(OC)c3)[C@H]2O)OC=C2C(=O)OCC[C@]21O	Methyltransferases active
COc1ccc(/C=C\C(=O)O)c(O[C@@H]2O[C@H](CO)[C@@H](O)[C@H](O)[C@H]2O)c1	none
CC1CCC(NC(=O)C2(C)Cn3c(cc4sccc43)C(=O)N2Cc2ccc(OC(C)C)cc2)CC1 (configuration not stated)	none
CCC(C)NC(=O)CSc1nnc2n(Cc3ccc(C)cc3)c(=O)c3ccccc3n12 (configuration not stated)	none
CCN(CC)Cc1ccc2cc(COC(=O)Nc3ccc(C(=O)NO)cc3)ccc2c1	Methyltransferases active!
COC(=O)c1cc2n(n1)CC(C)(C(=O)NC1CCC(C)CC1)N(c1ccc(Cl)cc1C)C2=O (configuration not stated)	none
